Screening data as filed in PubChem BioAssay.
APP 5UTR inh – APP translation inhibition | SH-SY5Y APP 5'UTR-luciferase reporter, luminescence | inhibition, % at 2 µM | hit rate 0.82% among 190,000 | AID 1285;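 active means inhibition above a set limit, derived from the sample mean plus 3 SD, cut at about 45% in these data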
APP 5'UTR act – activates APP 5'UTR luciferase reporter; SH-SY5Y APP 5'UTR luciferase reporter, luminescence; zero percent = DMSO vehicle wells; activation, % at 2 µM; hit rate 1% among 190,000; AID 1276;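 active means activation above a set limit, based on mean plus 3 SD of controls, cut at about 140% in these data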
NF-kB expr up – raises NF-kB expression in human neuronal cells; NF-kB reporter expression; hits give high values; fold change at 12.5 µM; hit rate 1.6% among 190,000; AID 1239; in the data active means fold change above about 3.3
Hsp70 act – Hsp70 transcriptional activation, primary screen | HeLa Hsp70 promoter luciferase reporter, luminescence; scaled: vehicle 0, proteasome-inhibitor control 100% | activation, % at 10 µM | hit rate 0.04% among 200,000;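 active means activation above the mean across all tested compounds plus 3 SD, cutoff set per campaign, cut at about 5.5% in these data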;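 further: 100% = MG132 at 30 µM as the positive control and 0% = DMSO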
STAT1 activator – activators of IFN-gamma induced STAT1 signaling; hit rate 2.6% among 200,000; activation (% of control), % at 5.5 µM; NIH 3T3 STAT1-luciferase reporter, luminescence; 100% = IFN-gamma alone, no compound;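 active means activation above the screen-wide mean activation plus 3 SD, cut at about 130% in these data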;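 further: raw ratio to IFN-gamma control signal so 100% means no change and 0% no light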
Wee1 degr inh – inhibitors of human Wee1 degradation | HeLa Luc-Wee1K328M stability, luciferase luminescence; 100% = proteasome inhibitor MG132 effect | P30291 | hit rate 1.2% among 220,000 | AID 1321 | reporter increase, % at 5 µM;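 active means activation above the mean of all tested compounds plus 3 SD, set per screening run, cut at about 8.8% in these data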;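 further: cells exposed to compound for 20 h before luminescence read; 0% = DMSO alone and 100% = MG132 at 30 µM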
Target sequence (P30291 whole entry K328M): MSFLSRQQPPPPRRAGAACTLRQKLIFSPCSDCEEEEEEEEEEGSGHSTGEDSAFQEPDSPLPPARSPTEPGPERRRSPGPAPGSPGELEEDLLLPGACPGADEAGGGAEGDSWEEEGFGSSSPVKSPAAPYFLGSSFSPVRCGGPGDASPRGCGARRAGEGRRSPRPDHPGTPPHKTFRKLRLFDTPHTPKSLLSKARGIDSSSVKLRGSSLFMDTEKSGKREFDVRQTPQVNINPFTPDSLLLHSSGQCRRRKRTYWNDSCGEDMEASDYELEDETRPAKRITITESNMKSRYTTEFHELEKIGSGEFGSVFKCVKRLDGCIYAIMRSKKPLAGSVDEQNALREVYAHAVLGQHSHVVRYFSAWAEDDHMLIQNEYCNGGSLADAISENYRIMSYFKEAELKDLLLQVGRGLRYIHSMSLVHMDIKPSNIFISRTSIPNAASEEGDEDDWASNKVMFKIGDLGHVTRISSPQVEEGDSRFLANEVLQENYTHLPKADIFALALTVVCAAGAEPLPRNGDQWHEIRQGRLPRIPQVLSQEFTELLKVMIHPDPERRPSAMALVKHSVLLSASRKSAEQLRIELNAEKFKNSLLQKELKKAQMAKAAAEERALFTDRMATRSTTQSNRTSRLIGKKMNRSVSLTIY
* = called active by the depositor; . = no result given. Rows were chosen to be rich in hits. Some 4.8% of all compounds tested hit in one or more screens of this group.

SMILES	APP 5UTR inh	APP 5'UTR act	NF-kB expr up	Hsp70 act	STAT1 activator	Wee1 degr inh
Cc1cc(C)c(S(=O)(=O)/N=C2/C=C(Sc3ncn[nH]3)C(=O)c3ccccc32)cc1C	89*	-89	0.46	0	99	-3
O=C1c2ccccc2S(=O)(=O)c2cc(C(=O)N(c3ccccn3)c3ccccn3)ccc21	-6	6	0.93	0	103	0
Cc1csc(SCC(=O)Nc2cc(C(C)(C)C)nn2-c2ccccc2)n1	-14	14	1.1	0	95	-1
CC(C)c1cc(C(=O)NCc2ccco2)no1	4	-4	1.2	0	110	-2
COc1cc(C(=O)NCc2ccc(-c3nc4ccccc4s3)cc2)cc(OC)c1OC	-33	33	1.6	0	141*	-1
BrC(=C\c1ccccc1)/C=N/n1cnnc1	79*	-79	0.5	0	121	6
CC(=O)COC(=O)CNC(=O)c1ccc(Br)cc1	-13	13	1.1	0	105	-1
N#C/C(=C(/O)CSc1ncn[nH]1)c1nc2ccccc2[nH]1	11	-11	0.76	0	93	0
O=C(N/N=C/c1ccncc1)c1nc2ccccc2c(=O)[nH]1	.	.	.	.	.	4
O=C1c2cccc3c(N4CCCCC4)ccc(c23)C(=O)N1c1cccc(O)c1	-24	25	2	0	130*	6
Cc1ccc(N2CC(=O)N(NC(=O)Nc3ccc(Cl)c(Cl)c3)CC2=O)cc1	.	.	.	.	.	3
CC1CC2=C(C(=O)O1)C(c1ccccc1)Nc1ccccc1N2 (centres undefined)	2	-1	1.1	0	98	5
Cc1c(C(C)(C)C)c(C=S)n2ccccc12	70*	-70	0.91	0	88	1
COc1ccc(-c2cc(-c3cccs3)c(C#N)c(SCC(=O)NCc3ccco3)n2)cc1	96*	-96	1.5	0	107	2
Cc1nn(C)c2ncc(C(=O)c3cc(F)ccc3O)cc12	52*	-52	0.86	0	106	6
COC(=O)c1nn(-c2ccccc2)c(=O)cc1O	-1	1	1.1	0	108	2
O=C(O)c1ccc2c(c1)CCC2	-7	7	1.1	0	110	3
COc1ccc2nc(SC)cc(C)c2c1	.	.	.	.	.	-2
CC1(C)Cc2c(c(-c3ccccc3)nc(N3CCOCC3)c2C(N)=O)CO1	66*	-66	1	0	100	1
S=C(Nc1ccccc1)N1CCN(Cc2ccccc2)CC1	.	.	.	.	.	3
CC(C)N1CCc2c(sc(NC(=O)CCc3ccccc3)c2C(N)=O)C1	-5	5	0.86	0	102	5
COC(=O)c1sccc1NC(=O)CC1C(=O)NCCN1C(=O)c1ccccc1 (centres undefined)	.	.	.	.	.	0
Cc1csc(NC(=O)/C=C/c2ccco2)n1	-88	88	2.8	0	147*	9
CCOC(=O)NN1C(=O)c2ccccc2NC1c1ccccn1 (centres undefined)	-10	10	1	0	100	2
CCOC(=O)CSc1nc(C)c2cccc(C)c2n1	.	.	.	.	.	-1
SMILES	APP 5UTR inh	APP 5'UTR act	NF-kB expr up	Hsp70 act	STAT1 activator	Wee1 degr inh
Cc1occc1C(=O)Nc1ccc(OCc2ccccc2)cc1	-119	119	3.3	0	129*	2
CC(=O)Nc1ccc2c(c1)nc1n2CCOC1	7	-7	1.1	-1	102	-2
CCOC(=O)N=Nc1c2ccccc2c2nc3no[nH]c3nc12	94*	-94	0.09	0	17	-3
CC(=O)Nc1ccc2nc(NC(=O)COc3ccccc3)sc2c1	-30	30	1	0	115	5
CCCc1cc(C(=O)Nc2cc(Br)ccc2O)no1	-23	23	5.5*	0	102	3
O=C(Nc1ccccc1)c1ccc(-c2ccc(F)cc2)s1	-75	75	2.2	0	143*	7
C(=C\c1ccccc1)/C=N/N1CCN(c2ccccn2)CC1	-17	17	2.1	1	132*	5
Cc1ccsc1/C=N/Nc1ncnc2nc[nH]c12	-39	39	2	1	138*	8
COc1cc(C(=O)N/N=C(\C)c2ccc3c(c2)OCO3)cc(OC)c1OC	91*	-91	1	0	97	-1
Cc1ccc(-c2noc(-c3ccccc3F)n2)cc1	-174	174*	6*	0	132*	5
CCOC(=O)N1CCN(C(=O)CCCOc2ccccc2)CC1	-81	81	2	4	125	-2
CS(=O)(=O)NN1C(=O)c2ccccc2NC1c1cc2ccccc2nc1Cl (centres undefined)	-11	11	1	0	102	2
CC(C)c1ccc(NC(=O)COc2ccc(F)cc2C(=O)c2cnn(-c3ccccc3)c2)cc1	-96	96	1.4	0	140*	-2
COc1ccc(NC(=O)/C=C/c2ccc(F)cc2)cn1	-19	19	2	0	136*	3
Cc1nnc(SCC(=O)NCC2CCCCC2)n(N)c1=O	3	-3	1.1	0	96	-1
COc1ccccc1C(=O)NNC(=O)c1ccc(NC(=O)CC(C)C)cc1	1	-1	0.98	0	102	-1
COc1ccc(CNc2ccc(C)c(C)c2)cc1	-25	25	1.8	0	130*	1
COC(=O)C1C(=O)c2c([nH]c(C(=O)OC3CCCC3)c2C)CC1C (centres undefined)	-109	109	3.4*	1	144*	8
O=C1c2ccccc2NC(c2ccccc2)N1CCCN1CCOCC1 (centres undefined)	.	.	.	.	.	-3
Cc1cccc(N=c2oc3cc(O)ccc3cc2C(N)=O)c1	11	-11	1.9	0	130*	0
CCc1cccc(CC)c1NC(=S)Nc1ccccc1	20	-20	0.9	0	89	3
CSc1ccc(/C=N/Nc2ccc(Cl)c(C(=O)O)c2)cc1	-139	139*	12*	0	107	1
CC(C)c1cc(C(=O)Nc2cccc(Cl)c2)no1	-187	187*	11*	0	124	2
Cc1cc(C(=O)Nc2nc3ccc(Cl)cc3s2)nn1C	.	.	.	.	.	2
COc1ccc(CNC(=O)C2CC(c3ccc(OC)cc3)=NO2)cc1 (centres undefined)	-1	1	1.2	1	100	-2
O=c1[nH]c2ccc(Cl)cc2c(=O)n1Cc1ccco1	2	-2	1	0	101	0
CCOC(=O)Nc1ccc(C(=O)Oc2ccccc2)c(O)c1	-27	27	1.7	0	108	10*
CCCC(=O)Nc1cnc(NC(=O)c2cccc(F)c2)cc1C	-173	173*	2.7	0	116	1
Cc1cccc(/C=C\c2nc3ccccc3c(=O)[nH]2)c1	-158	158*	1.2	0	144*	0
